The results in this text go back to a collection of fitness landscapes (doi:10.1016/j.celrep.2020.107928).

The full ranking holds about 81,000 sequences; the median of “one-hybrid fitness for binding parS DNA” is about -0.17, and the highest 2% start at about 0.51. For the sample, the highest values were picked, then their nearest neighbours and some sequences at random. A value given as a limit tells only on which side of the number the result lay.

B1: Caulobacter ParB omega fusion; a variant is named by its letters at X, in order, B8GW30 (parent)
chain: MESVVVGEPGMSEGRRGLGRGLSALLGEVDAAPAQAPGEQLGGSREAPIEILQRNPDQPRRTFREEDLEDLSNSIREKGVLQPILVRPSPDTAGEYQIVAGERAWRAAQRAGLKTVPIMVRELDDLAVLEIGIIENVQRADLNVLEEALSYKVLMEKFERTQENIAQTIGKSXSHVANXMRLLXLPDEVQSYLVSGELTAXHARAIAAAADPVALAKQIIEGGLSVRETEALARKAPNLSAGKSKGGRPPRVKDTDTQALESDLSSVLGLDVSIDHRGSTGTLTITYATLEQLDDLCNRLTRGI

The experiment covers variants of B1. Nature of the experiment: one-hybrid fitness for binding parS DNA (scaled: cognate 1, non-cognate 0); higher = stronger binding. The note with it: with parS DNA site. The gist of the method: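 Fitness is the rescaled log change in variant-to-wild-type read ratio, measured by Illumina sequencing of plasmids before and after bacterial one-hybrid selection. The scale puts cognate at 1 and non-cognate at 0. Selection of Caulobacter ParB libraries, four specificity codons randomised, took place in E. coli USO with a HIS3 reporter, site 19 bp from the promoter, over 48 hours at 37°C on M9-minus-histidine with 0.1 mM IPTG and 5 mM 3-AT.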
For YNMN, the “one-hybrid fitness for binding parS DNA” value was no more than 0.2. Regarding KQFG, the “one-hybrid fitness for binding parS DNA” value is no more than 0.2.

Regarding NYTR, the “one-hybrid fitness for binding parS DNA” value is no more than 0.2. On to EPTE, for which the “one-hybrid fitness for binding parS DNA” value is no more than 0.2.

As for PWQI, the “one-hybrid fitness for binding parS DNA” value was no more than 0.2. Consider FKHA, for which the “one-hybrid fitness for binding parS DNA” value is no more than 0.2. The figure for RRVF is no more than 0.2; for RRVK it is no more than 0.2. Regarding RRKT, the “one-hybrid fitness for binding parS DNA” value stood at 0.59. In the case of RRVT it was 0.607; in that of RRKE, no more than 0.2.

With NRKT, the “one-hybrid fitness for binding parS DNA” value was no more than 0.2. For VTCL, the “one-hybrid fitness for binding parS DNA” value is no more than 0.2. In the case of GDYG it was no more than 0.2. The figure for HEET is no more than 0.2. The figure for ALQS is no more than 0.2; for RITF it is 0.254; for RHTT it is 0.868. In the case of RCTT, the “one-hybrid fitness for binding parS DNA” value is 0.949. In the case of RITT it was 0.931; in that of RETT, no more than 0.2.

For the variant RHTR, the “one-hybrid fitness for binding parS DNA” value was no more than 0.2. As to RATT, the “one-hybrid fitness for binding parS DNA” value is 0.915.

As to RATK, the “one-hybrid fitness for binding parS DNA” value was no more than 0.2. With RHTQ, the “one-hybrid fitness for binding parS DNA” value is no more than 0.2. The figure for RPTT is no more than 0.2; for RATQ it is no more than 0.2; for RITM it is 0.319. For VVST, the “one-hybrid fitness for binding parS DNA” value was no more than 0.2. In the case of HWNY, the “one-hybrid fitness for binding parS DNA” value is no more than 0.2. In the case of MEIG it was no more than 0.2. As to RMTY, the “one-hybrid fitness for binding parS DNA” value was determined as 0.497. In the case of RLTY it was 0.48. In the case of RLTT it was 0.956.

With RMTL, the “one-hybrid fitness for binding parS DNA” value was no more than 0.2. As for RRTY, the “one-hybrid fitness for binding parS DNA” value stood at 0.398. With RRTT, the “one-hybrid fitness for binding parS DNA” value worked out at 0.565. For the variant RRTF, the “one-hybrid fitness for binding parS DNA” value is no more than 0.2. The figure for RTTT is 0.917.

Regarding RTTF, the “one-hybrid fitness for binding parS DNA” value came to 0.253.

As to RTTD, the “one-hybrid fitness for binding parS DNA” value was no more than 0.2. Regarding RLTR, the “one-hybrid fitness for binding parS DNA” value was no more than 0.2. In the case of RMTT, the “one-hybrid fitness for binding parS DNA” value was 0.945. The figure for VTRD is no more than 0.2; for SSGG it is no more than 0.2; for QKKR it is no more than 0.2. As for CTAV, the “one-hybrid fitness for binding parS DNA” value is no more than 0.2. On to PDQD, for which the “one-hybrid fitness for binding parS DNA” value was no more than 0.2. Regarding DVDG, the “one-hybrid fitness for binding parS DNA” value is no more than 0.2. Take RFTT: the “one-hybrid fitness for binding parS DNA” value was 0.836. In the case of RFTD it was no more than 0.2; in that of DFTT, no more than 0.2; in that of RKTF, no more than 0.2. In the case of RKTY it was 0.353; in that of RKTT, 0.754; in that of RDTT, no more than 0.2.

Turning to RSTT, the “one-hybrid fitness for binding parS DNA” value stood at 0.895. RSTR: the “one-hybrid fitness for binding parS DNA” value was no more than 0.2. In the case of CALF, the “one-hybrid fitness for binding parS DNA” value is no more than 0.2. With HDLT, the “one-hybrid fitness for binding parS DNA” value is no more than 0.2. The figure for WILE is no more than 0.2; for CTPG it is no more than 0.2. In the case of CPIR it was no more than 0.2; in that of QLLW, no more than 0.2; in that of TAMD, no more than 0.2. The figure for VFPY is no more than 0.2; for RKVP it is no more than 0.2. RKKC: the “one-hybrid fitness for binding parS DNA” value was found to be 0.694.

For RKKR, the “one-hybrid fitness for binding parS DNA” value is no more than 0.2. With RKVC, the “one-hybrid fitness for binding parS DNA” value was 0.868.

As for RKKQ, the “one-hybrid fitness for binding parS DNA” value was no more than 0.2. As for RKVQ, the “one-hybrid fitness for binding parS DNA” value is no more than 0.2. Turning to WLFR, the “one-hybrid fitness for binding parS DNA” value was no more than 0.2. Turning to ESLF, the “one-hybrid fitness for binding parS DNA” value is no more than 0.2. As for DFNL, the “one-hybrid fitness for binding parS DNA” value was no more than 0.2.

For the variant RNAN, the “one-hybrid fitness for binding parS DNA” value stood at 0.301. Take RNFQ: the “one-hybrid fitness for binding parS DNA” value was no more than 0.2. In the case of RNFM, the “one-hybrid fitness for binding parS DNA” value was no more than 0.2.

Consider RNFC, for which the “one-hybrid fitness for binding parS DNA” value is 0.627. RNAC: the “one-hybrid fitness for binding parS DNA” value was determined as 0.754. For the variant RNAP, the “one-hybrid fitness for binding parS DNA” value is no more than 0.2. Consider AKFS, for which the “one-hybrid fitness for binding parS DNA” value was no more than 0.2. Regarding MTSR, the “one-hybrid fitness for binding parS DNA” value was no more than 0.2.

With VNNR, the “one-hybrid fitness for binding parS DNA” value is no more than 0.2. On to RRHK, for which the “one-hybrid fitness for binding parS DNA” value was no more than 0.2. In the case of RRHD it was no more than 0.2; in that of RRHP, no more than 0.2; in that of RRHS, 0.645. With RRHH, the “one-hybrid fitness for binding parS DNA” value is no more than 0.2. As to RRHN, the “one-hybrid fitness for binding parS DNA” value came to 0.689.

With LFLC, the “one-hybrid fitness for binding parS DNA” value is no more than 0.2. Turning to DLIT, the “one-hybrid fitness for binding parS DNA” value is no more than 0.2. For RDNY, the “one-hybrid fitness for binding parS DNA” value was no more than 0.2. On to TIRM, for which the “one-hybrid fitness for binding parS DNA” value was no more than 0.2. In the case of VENG it was no more than 0.2; in that of NEVT, no more than 0.2; in that of GRRY, no more than 0.2. As to QQLD, the “one-hybrid fitness for binding parS DNA” value was no more than 0.2.
